# SMN2 splice enh – qHTS Assay for Enhancers of SMN2 Splice Variant Expression | HEK293 SMN2-luciferase splicing reporter, luminescence, 30-36 h | Potency, µM (titrated, usually from 46.1 µM), most hits filed as activators | 210,000 compounds, 2.8% hits; further: nearly all actives have a fitted effect of over 55% in size
#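 HEK293 cells carry an SMN2 minigene-luciferase reporter in which exon 7 inclusion puts luciferase in frame. Cells were seeded at 2000 cells/well, attached for 10-12 hours, then exposed to compounds for 30-36 hours at 37C before ONE-Glo luminescence.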
# NPC1 prom act – qHTS Assay for NPC1 Promoter Activators; Huh7 NPC1 promoter luciferase reporter, 24 h; Potency, µM (top dose mostly 9.22 µM), most hits filed as activators; 320,000 compounds, 2.4% hits; AID 485313, 2010; further: nearly all actives have a fitted effect of over 60% in size
#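 Luminescence from an NPC1 promoter-driven luciferase reporter in stably transfected Huh7 cells was measured after 24 h compound treatment at 37 °C, followed by 10 min ambient incubation with luciferase detection reagent.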
# ELG1 genotoxic – qHTS screen for small molecules that induce genotoxicity in human embryonic kidney (HEK293T) cells expressing luciferase-tagged ELG1. HEK293T ELG1-luciferase reporter, luminescence, 16 h. Potency, µM (titrated, usually from 46 µM), usual class: activators. 330,000 compounds, 1.3% hits. AID 504466, 2011; further: nearly all actives have a fitted effect of over 60% in size
#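 ELG1-luciferase HEK293T cells, 2,000/well; compound pinned in; 16 hr, 37 °C, 5% CO2; ONE-Glo, 30 min RT; luminescence on CCD imager.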
# Rab9 promoter act – qHTS Assay for Rab9 Promoter Activators; Huh7 Rab9 promoter-luciferase reporter, luminescence, 24 h; 320,000 compounds, 2.8% hits; Potency, µM (highest dose often 9.22 µM), actives largely listed as activators; further: nearly all actives have a fitted effect of over 60% in size
#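 Huh7 cells stably carrying Rab9 promoter–luciferase reporter, plated 1500 cells/well, compound added after 2 h and incubated 24 h at 37 °C; luciferase luminescence then read after 10 min with detection reagent.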
# FLuc counter – qHTS profiling assay for firefly luciferase inhibitor/activator using purifed enzyme and Km concentrations of substrates (counterscreen for miR-21 project). Luciferin 4-monooxygenase (Photinus pyralis), P08659. purified FLuc, Km substrates, luminescence inhibition. 360,000 compounds, 6.9% hits. Potency, µM (highest dose often 57.5 µM), usual class: inhibitors. AID 588342, 2011; further: nearly all actives have a fitted effect of over 55% in size
# Target sequence (P08659 whole entry, looked up): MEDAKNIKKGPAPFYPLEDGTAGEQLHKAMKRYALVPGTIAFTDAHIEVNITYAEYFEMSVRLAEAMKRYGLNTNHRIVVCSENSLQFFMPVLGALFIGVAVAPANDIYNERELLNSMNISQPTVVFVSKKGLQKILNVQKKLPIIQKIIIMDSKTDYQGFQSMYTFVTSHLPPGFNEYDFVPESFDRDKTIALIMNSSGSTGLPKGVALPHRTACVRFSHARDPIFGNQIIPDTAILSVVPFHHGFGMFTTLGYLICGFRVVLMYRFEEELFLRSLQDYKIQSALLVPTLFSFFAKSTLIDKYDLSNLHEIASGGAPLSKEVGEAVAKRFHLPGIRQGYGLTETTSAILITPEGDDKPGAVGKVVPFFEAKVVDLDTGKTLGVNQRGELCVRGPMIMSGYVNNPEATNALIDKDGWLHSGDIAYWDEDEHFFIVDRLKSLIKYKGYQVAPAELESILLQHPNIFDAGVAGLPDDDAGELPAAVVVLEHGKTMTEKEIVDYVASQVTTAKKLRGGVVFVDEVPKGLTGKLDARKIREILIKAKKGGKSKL
#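 Purified P. pyralis luciferase, 10 nM final, with Km-level 10 uM D-luciferin and 10 uM ATP in 50 mM Tris acetate pH 7.5, 10 mM Mg acetate, 0.01% Tween-20, 0.05% BSA; 6-point qHTS titration about 60 µM downward; luminescence read.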
# Hits are given with their value; . = inactive; ? = inconclusive; / = no result shown; ! = not active in a repeat; [ ] = remark or other dose. Rows were chosen to be rich in hits. Some 7.4% of all compounds tested hit in one or more screens of this group. The call rests on the fitted dose curve; in most records, active means well fitted curve in the direction sought with a large enough effect; inconclusive means small, poorly fitted or top-dose-only effect, or another doubt; inactive means no such curve, though single readings can be large; an effect the other way counts as inactive or inconclusive.
SMILES,SMN2 splice enh,NPC1 prom act,ELG1 genotoxic,Rab9 promoter act,FLuc counter
CCOC(=O)Cc1csc(SCC(=O)NC2CCCC2)n1,/,.,.,.,.
COc1ccc2nc(NNC(=O)C3COc4ccccc4O3)sc2c1 (centres undefined),.,.,.,.,.
Cc1cc(C)cc(NC(=O)C2CCCN(c3ncccn3)C2)c1 (centres undefined),/,.,.,.,.
Cn1c(-c2ccc3ccccc3n2)nc2cnccc21,.,4µM,?,2.2µM,8.5µM
Cc1nn(-c2ccc(N3CCCC3)nn2)c(C)c1CCC(=O)NCc1ccc(F)cc1,/,/,/,/,.
CCn1c(SCC(=O)Nc2ccc3c(c2)oc2ccccc23)nnc1-c1ccc(N)cc1,.,.,.,.,2.7µM
O=C(O)c1ccc(NC(=O)c2ccc3c(c2)C(=O)N(CC2CCCO2)C3=O)cc1 (centres undefined),/,.,.,.,?
CC(C)c1ccc(-c2csc(NC(=O)c3cccs3)c2C(=O)O)cc1,/,.,.,.,17µM
CCOC(=O)Cc1csc(NC(=S)NC(=O)c2ccc([N+](=O)[O-])cc2)n1,.,.,.,.,?
Cc1ccc(-c2cc(=O)c3ccccc3[nH]2)cc1,.,.,.,?,19µM
COc1cccc(N2C(=O)CSC23C(=O)N(CC(=O)Nc2cccc(Cl)c2)c2ccccc23)c1 (centres undefined),/,/,/,/,.
Cc1nc(-c2ccccc2)cs1,.,.,.,.,.
CCCCC/C=C\CC(O)/C=C/c1cccc(CC(O)CCCCO)n1 (centres undefined),.,.,/,.,/
CCC(=O)n1nc(-c2ccc(OC)cc2)nc1SC,?,.,?,?,19µM
CCOc1ccc(-c2noc(-c3cccnc3)n2)cc1OC,.,?,.,.,13µM
CCN(C(=O)CCc1nc(-c2ccc(C)cc2)no1)c1cccc(C(F)(F)F)c1,.,/,/,/,.
Oc1ccc(C=Nc2ccc(N3CCOCC3)cc2)c(O)c1,.,.,.,.,17µM
O=C(CNC(=O)c1ccccc1Cl)OCC(=O)N1CCc2ccccc21,.,.,?,.,13µM
COc1ccc(OC)c2sc(N3CCN(C(=O)C(C)(C)C)CC3)nc12,/,/,/,/,13µM
Cc1cc(NC(=O)COC(=O)[C@H](Cc2c[nH]c3ccccc23)NC(=O)c2ccc(F)cc2)no1,.,.,.,.,17µM
CCOC(=O)c1ccc(NC(=O)CSc2nnc(CNC(=O)c3ccc(OC)cc3)n2CC)cc1,.,/,/,/,15µM
COc1ccc2cnn(CCOc3ccccc3)c(=O)c2c1OC,11.2µM,0.794µM,?,0.562µM,4.78µM
Cc1ccc(OCC(=O)Nc2nnc(S(=O)(=O)N3CCCCC3)s2)cc1,/,.,.,.,.
Cc1ccc(NC(=O)COC(=O)CNC(=O)C2CCCCC2)cc1S(=O)(=O)N(C)C,/,/,.,/,/
CCn1c(SCC(=O)Nc2ccc3c(c2)OCCO3)nnc1-c1ccco1,.,.,.,.,15µM
SMILES,SMN2 splice enh,NPC1 prom act,ELG1 genotoxic,Rab9 promoter act,FLuc counter
Cc1ccc(Nc2ncnc3ccccc23)cc1,/,?,.,1.8µM,12µM
CCOc1ccc2nc(SCCNS(=O)(=O)c3ccccc3)sc2c1,.,.,.,.,?
COc1ccc2c(c1)c1c(c(=O)n(-c3ccc(OC)c(OC)c3)c(=O)n1Cc1ccccc1F)n2C,/,/,/,/,.
Cc1cc2nn(-c3ccc(F)cc3)nc2cc1NC(=O)c1cccc2ccccc12,.,/,/,/,.
S=C(Nc1ccccc1)N1CCc2ccccc21,/,.,.,.,?
O=C(CCN1C(=O)c2ccccc2C1=O)Nc1ccc(-c2nc3ccccc3o2)cc1,8.9µM,2.2µM,1.5µM,1.4µM,.
Cc1ccc(C(=O)/C=C/c2ccc(F)cc2)o1,.,.,?,.,1.5µM
N/C(=N\OC(=O)CCCc1ccccc1)c1cccc([N+](=O)[O-])c1,.,.,.,.,?
O=C(CSCc1ccccc1)N/N=C/c1ccccc1OCc1ccccc1,/,.,.,.,.
COc1ccc(-n2nc(C(=O)NCC(=O)N3CCN(C)CC3)c3ccccc3c2=O)cc1OC,.,.,.,.,?
C=C(C)Cn1c(=O)c2c(nc3n2CCCN3CCc2ccccc2)n(C)c1=O,/,.,.,.,.
COc1ccc(/C=N/NC(=O)c2nc(-c3ccccc3)n(-c3ccccc3)n2)c(O)c1,.,.,?,.,?
COC(=O)c1ccc(COc2ccc(Cl)cc2)o1,/,.,.,.,?
C/C(N)=C(/C#N)C(=O)CSc1nnc(-c2ccc(OC(F)F)cc2)o1,11.2µM,1.41µM,5.8µM,1.26µM,2.69µM
Cc1ccc(NC(=O)CN2C(=O)C(=O)N(C3CCCC3)C2=O)c(Cl)c1,/,.,.,.,.
CNC(=S)N1CCN(c2nc3ccccc3s2)CC1,/,?,.,?,17µM
Cn1cc(/C=C(\C#N)C(=O)Nc2ccccc2O)c2ccccc21,/,.,.,?,?
O=C(N/N=C/c1cccc([N+](=O)[O-])c1O)c1cccs1,.,.,.,.,13.5µM
COc1cc(OC)cc(C(=O)N/N=C/c2ccc(OC)c(COc3ccc(F)cc3)c2)c1,.,.,.,.,.
Cc1cc(C)c2c(-n3cccc3)c(C(=O)O)sc2n1,?,1µM,?,0.63µM,2.7µM
O=C(N/N=C\c1cccc(Cl)c1)c1ccc(Cn2cccn2)o1,.,.,.,.,12µM
CC(C)(C)C(=O)Nc1cc2nn(-c3ccccc3)nc2cc1Cl,.,.,?,.,0.076µM
CC(C)Oc1ccc(CNC(=O)c2ccc(NC(=O)c3nsc4ccccc34)cc2)cc1,/,/,/,/,7.57µM
COCCCNC(=O)c1ccc2nc(Cc3ccc(OC)cc3)oc2c1,/,3.98µM,20.6µM,2.24µM,16.9µM!
C=CCN=C1S/C(=C\c2ccc(N(C)C)cc2)C(=O)N1CC=C,/,.,.,?,21µM
SMILES,SMN2 splice enh,NPC1 prom act,ELG1 genotoxic,Rab9 promoter act,FLuc counter
O=C(CSc1nnc(NC(=O)c2ccc(F)cc2)s1)NCc1ccco1,/,1.6µM,?,3.5µM,1.9µM
Nc1[nH]c(N=NC(=O)c2ccc(Cl)cc2)c2ccccc12,?,.,.,.,?
Cc1ccc(-n2c(C)cc(C(=O)Cn3nc(C(=O)O)c4ccccc4c3=O)c2C)cc1,/,.,.,.,5.4µM
S=c1[nH]nc(-c2ccncc2)n1/N=C/C(Cl)=C\c1ccccc1,11µM,3.5µM,.,3.2µM,.
Cc1nn(C)c2c1c(-c1ccccc1)cc(=O)n2Cc1ccccc1C#N,/,/,/,/,.
CCOc1ccccc1NC(=O)CCC(=O)Nc1ccccc1OCC,.,.,.,.,.
Clc1ccc2oc(-c3ccccn3)nc2c1,15.8µM,2.51µM,?,3.16µM,.[2.3 µM]
O=C(Nc1ccc2c(c1)CCC2)C1CCCN(c2ncccn2)C1 (centres undefined),12.6µM,3.98µM,?,?,5.36µM
CCc1cc2c(=O)c(-c3nc(C)cs3)coc2cc1O,/,.,?,?,1.9µM
O=c1[nH]c2[nH]c(=S)[nH]c(=S)c2[nH]1,.[9.22 µM],/,/,/,/
